# Laboratory results taken from PMC7862700, “An all-to-all approach to the identification of sequence-specific readers for epigenetic DNA modifications on cytosine”.
# What was measured:
# Experiment in all cases: DAPPL (digital affinity profiling via proximity ligation, sequencing); 10 mM Tris-HCl pH 7.5, 50 mM NaCl, 1 mM DTT, 4% glycerol, room temperature, 30 min; GST-TFs on glutathione beads, 16-mer random dsDNA library, 0.1% formaldehyde crosslink after washing; high values mean tight binding
# Details in all cases: protein: recombinant; tags: N-terminal GST; dsDNA, one strand shown
# FLI1 = molecular target: T1, FLI1 (Homo sapiens, UniProt Q01543 1-452)
# T1 sequence: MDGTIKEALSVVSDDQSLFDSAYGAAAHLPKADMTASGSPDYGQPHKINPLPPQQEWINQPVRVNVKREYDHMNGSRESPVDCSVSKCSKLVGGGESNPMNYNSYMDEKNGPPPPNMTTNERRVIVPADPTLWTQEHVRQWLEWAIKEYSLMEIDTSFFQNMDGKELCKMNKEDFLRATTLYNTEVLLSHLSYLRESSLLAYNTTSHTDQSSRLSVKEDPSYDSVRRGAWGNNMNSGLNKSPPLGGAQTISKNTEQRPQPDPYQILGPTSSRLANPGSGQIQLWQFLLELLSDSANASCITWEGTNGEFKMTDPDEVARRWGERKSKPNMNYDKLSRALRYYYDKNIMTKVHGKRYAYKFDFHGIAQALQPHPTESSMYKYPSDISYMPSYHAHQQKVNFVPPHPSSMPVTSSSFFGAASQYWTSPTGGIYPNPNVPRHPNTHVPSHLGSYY
# How it was run: (§1)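 Binding signal is defined as a hexamer's read frequency for one factor over its frequency for the tag-only sample. To obtain reads, GST-fused human transcription factors were expressed in yeast, captured on glutathione beads, barcoded with DNA and pooled with that sample. Pools met 200 nmole of a 16-mer random double-stranded DNA library in Tris/NaCl/DTT/glycerol buffer for 30 min at room temperature before washing, 0.1% formaldehyde crosslinking, proximity ligation (BsaI/T4 ligase, 1 h, 37 °C), PCR and Illumina NextSeq500 sequencing.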
# GABPA = molecular target: T2, GABPA (Homo sapiens, UniProt Q06546 1-454)
# T2 sequence: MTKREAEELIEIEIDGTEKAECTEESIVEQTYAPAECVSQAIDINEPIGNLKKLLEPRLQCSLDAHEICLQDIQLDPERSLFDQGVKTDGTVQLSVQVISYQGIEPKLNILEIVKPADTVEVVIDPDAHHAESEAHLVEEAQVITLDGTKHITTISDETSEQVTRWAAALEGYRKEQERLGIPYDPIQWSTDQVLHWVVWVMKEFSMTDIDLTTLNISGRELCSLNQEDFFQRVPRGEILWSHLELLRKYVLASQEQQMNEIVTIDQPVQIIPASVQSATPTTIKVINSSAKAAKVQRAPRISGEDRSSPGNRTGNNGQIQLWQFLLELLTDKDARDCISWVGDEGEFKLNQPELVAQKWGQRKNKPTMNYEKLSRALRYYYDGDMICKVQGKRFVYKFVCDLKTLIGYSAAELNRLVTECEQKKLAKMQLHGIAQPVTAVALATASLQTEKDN
# How it was run: as §1
# ERG = molecular target: T3, ERG (Homo sapiens, UniProt P11308 1-479)
# T3 sequence: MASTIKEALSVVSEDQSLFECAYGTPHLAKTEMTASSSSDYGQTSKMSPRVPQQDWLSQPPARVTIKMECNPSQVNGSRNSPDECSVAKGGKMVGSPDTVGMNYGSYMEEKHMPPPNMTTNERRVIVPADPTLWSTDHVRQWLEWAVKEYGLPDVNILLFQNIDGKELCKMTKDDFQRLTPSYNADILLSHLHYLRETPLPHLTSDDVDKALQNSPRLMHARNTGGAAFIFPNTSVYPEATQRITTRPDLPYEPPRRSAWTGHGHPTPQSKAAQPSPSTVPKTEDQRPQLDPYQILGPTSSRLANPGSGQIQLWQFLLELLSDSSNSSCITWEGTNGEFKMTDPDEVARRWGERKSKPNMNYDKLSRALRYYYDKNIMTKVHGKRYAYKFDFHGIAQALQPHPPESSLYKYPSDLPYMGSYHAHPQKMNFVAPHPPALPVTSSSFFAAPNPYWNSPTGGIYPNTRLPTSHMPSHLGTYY
# How it was run: as §1
# ELF1 = ELF1 (Homo sapiens, UniProt P32519 1-619)
# How it was run: as §1
# EHF = molecular target: T4, EHF (Homo sapiens, UniProt Q9NZC4 1-300)
# T4 sequence: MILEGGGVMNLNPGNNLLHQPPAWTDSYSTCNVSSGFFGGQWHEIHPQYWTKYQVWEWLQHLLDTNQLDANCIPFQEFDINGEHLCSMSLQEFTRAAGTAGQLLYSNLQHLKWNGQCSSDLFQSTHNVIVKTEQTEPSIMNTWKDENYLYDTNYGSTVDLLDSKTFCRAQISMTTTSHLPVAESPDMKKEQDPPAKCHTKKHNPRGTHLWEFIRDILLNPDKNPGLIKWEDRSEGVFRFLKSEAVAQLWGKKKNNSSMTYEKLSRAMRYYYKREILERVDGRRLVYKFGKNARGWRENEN
# How it was run: as §1
# SPI1 = SPI1 (Homo sapiens, UniProt P17947 1-270)
# How it was run: as §1
# ELK3 = molecular target: T5, ELK3 (Homo sapiens, UniProt P41970 1-407)
# T5 sequence: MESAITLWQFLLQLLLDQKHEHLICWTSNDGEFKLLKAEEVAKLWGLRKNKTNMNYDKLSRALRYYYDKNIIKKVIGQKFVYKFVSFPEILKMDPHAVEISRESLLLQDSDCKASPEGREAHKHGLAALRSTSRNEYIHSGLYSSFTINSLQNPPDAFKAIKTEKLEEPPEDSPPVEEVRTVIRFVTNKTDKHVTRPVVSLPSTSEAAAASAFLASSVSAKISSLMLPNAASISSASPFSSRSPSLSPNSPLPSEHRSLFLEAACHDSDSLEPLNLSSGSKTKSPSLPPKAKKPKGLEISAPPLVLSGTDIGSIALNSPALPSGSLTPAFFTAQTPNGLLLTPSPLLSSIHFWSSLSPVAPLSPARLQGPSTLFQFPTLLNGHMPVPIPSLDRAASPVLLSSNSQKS
# How it was run: as §1
# ETV5 = ETV5 (Homo sapiens, UniProt P41161 1-510)
# How it was run: as §1
# SPIC = molecular target: T6, SPIC (Homo sapiens, UniProt Q8N5J4 1-248)
# T6 sequence: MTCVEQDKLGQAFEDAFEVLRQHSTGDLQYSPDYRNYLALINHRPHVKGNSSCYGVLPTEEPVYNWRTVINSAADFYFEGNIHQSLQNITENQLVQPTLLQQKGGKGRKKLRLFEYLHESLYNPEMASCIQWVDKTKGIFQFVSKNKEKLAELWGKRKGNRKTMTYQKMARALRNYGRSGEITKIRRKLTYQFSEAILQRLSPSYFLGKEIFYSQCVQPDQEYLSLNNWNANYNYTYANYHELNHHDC
# How it was run: as §1
# ETS2 = molecular target: T7, ETS2 (Homo sapiens, UniProt P15036 1-469)
# T7 sequence: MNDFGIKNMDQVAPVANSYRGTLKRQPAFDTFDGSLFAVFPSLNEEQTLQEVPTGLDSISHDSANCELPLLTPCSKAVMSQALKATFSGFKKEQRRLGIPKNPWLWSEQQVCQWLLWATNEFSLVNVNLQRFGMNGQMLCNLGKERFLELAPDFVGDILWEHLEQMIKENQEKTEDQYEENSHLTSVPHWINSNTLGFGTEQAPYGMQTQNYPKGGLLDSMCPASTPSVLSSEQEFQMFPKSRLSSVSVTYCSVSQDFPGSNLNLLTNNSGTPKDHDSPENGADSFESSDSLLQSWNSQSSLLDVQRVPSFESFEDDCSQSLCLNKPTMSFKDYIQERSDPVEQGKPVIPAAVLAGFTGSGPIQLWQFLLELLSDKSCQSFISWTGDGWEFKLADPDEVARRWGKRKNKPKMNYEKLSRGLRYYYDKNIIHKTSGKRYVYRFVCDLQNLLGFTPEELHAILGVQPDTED
# How it was run: as §1
# SPDEF = molecular target: T8, SPDEF (Homo sapiens, UniProt O95238 1-335)
# T8 sequence: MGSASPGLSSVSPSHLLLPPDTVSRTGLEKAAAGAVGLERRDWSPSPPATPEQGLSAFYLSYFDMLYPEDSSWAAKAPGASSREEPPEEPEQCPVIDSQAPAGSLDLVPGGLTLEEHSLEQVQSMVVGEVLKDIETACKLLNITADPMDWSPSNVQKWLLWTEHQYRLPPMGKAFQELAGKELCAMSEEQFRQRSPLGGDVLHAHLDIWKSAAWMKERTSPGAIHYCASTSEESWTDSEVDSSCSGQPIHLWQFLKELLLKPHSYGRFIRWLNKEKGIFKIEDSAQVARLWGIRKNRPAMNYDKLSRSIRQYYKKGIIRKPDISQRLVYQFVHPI
# How it was run: as §1
# ETV3 = molecular target: T9, ETV3 (Homo sapiens, UniProt P41162-2 1-143)
# T9 sequence: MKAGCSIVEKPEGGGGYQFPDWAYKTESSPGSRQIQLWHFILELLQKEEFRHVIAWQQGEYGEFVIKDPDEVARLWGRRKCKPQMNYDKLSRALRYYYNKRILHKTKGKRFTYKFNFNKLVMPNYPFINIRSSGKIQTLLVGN
# How it was run: as §1
# ETV6 = ETV6 (Homo sapiens, UniProt P41212 1-452)
# How it was run: as §1
# Sequence of ETV5 (P41161 whole entry): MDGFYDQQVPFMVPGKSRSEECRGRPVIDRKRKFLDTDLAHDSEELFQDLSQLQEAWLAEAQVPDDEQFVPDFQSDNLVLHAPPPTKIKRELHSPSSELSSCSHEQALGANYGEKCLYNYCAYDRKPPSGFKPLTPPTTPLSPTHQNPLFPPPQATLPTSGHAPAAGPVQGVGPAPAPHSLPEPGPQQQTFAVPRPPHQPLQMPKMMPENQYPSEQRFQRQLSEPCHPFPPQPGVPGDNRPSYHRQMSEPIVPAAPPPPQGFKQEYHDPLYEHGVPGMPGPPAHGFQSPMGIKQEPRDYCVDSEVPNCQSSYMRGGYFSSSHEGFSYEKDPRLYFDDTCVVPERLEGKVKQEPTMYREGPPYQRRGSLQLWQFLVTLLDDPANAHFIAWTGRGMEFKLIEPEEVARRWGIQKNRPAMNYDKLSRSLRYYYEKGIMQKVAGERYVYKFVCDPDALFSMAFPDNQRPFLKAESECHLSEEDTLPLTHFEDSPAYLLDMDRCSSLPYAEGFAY
# Sequence of ETV6 (P41212 whole entry): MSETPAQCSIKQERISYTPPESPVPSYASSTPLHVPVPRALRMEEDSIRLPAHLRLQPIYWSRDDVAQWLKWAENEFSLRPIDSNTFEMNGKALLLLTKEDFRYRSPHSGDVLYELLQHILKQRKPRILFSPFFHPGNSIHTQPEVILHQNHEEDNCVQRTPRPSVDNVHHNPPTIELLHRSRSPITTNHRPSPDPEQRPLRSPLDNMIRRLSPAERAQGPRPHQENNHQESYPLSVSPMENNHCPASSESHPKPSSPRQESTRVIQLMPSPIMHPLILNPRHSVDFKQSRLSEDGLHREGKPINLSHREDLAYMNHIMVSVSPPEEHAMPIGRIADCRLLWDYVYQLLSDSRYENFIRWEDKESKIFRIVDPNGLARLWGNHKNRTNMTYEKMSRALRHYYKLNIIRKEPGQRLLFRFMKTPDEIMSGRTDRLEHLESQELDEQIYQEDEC
# Sequence of ELF1 (P32519 whole entry): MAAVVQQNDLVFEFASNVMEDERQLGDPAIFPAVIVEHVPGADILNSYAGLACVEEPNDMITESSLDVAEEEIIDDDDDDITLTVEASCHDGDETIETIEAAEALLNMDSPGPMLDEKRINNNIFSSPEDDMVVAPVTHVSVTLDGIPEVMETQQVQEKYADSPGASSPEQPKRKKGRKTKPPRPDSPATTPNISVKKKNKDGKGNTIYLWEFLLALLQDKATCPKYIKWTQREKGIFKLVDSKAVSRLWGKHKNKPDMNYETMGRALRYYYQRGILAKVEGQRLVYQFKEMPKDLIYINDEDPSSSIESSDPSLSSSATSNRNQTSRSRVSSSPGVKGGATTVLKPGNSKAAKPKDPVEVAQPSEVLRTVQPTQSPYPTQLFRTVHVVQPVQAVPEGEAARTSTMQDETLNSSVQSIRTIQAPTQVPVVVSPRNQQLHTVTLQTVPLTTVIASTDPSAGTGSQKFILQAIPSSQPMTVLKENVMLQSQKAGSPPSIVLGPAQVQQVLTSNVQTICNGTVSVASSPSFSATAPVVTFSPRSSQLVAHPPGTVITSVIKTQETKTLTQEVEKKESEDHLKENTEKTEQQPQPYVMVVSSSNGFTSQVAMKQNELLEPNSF
sequence,measurement,setting,value
GGTTAT,binding signal,FLI1,"1.07 fold enrichment (6-mer frequency, TF over GST control)"
same,binding signal,GABPA,"1.03 fold enrichment (6-mer frequency, TF over GST control)"
same,binding signal,ERG,"1.04 fold enrichment (6-mer frequency, TF over GST control)"
same,binding signal,ELF1,"1.01 fold enrichment (6-mer frequency, TF over GST control)"
same,binding signal,EHF,"1.03 fold enrichment (6-mer frequency, TF over GST control)"
same,binding signal,SPI1,"1 fold enrichment (6-mer frequency, TF over GST control)"
same,binding signal,ELK3,"1.07 fold enrichment (6-mer frequency, TF over GST control)"
same,binding signal,ETV5,"1.09 fold enrichment (6-mer frequency, TF over GST control)"
same,binding signal,SPIC,"1.05 fold enrichment (6-mer frequency, TF over GST control)"
same,binding signal,ETS2,"1.04 fold enrichment (6-mer frequency, TF over GST control)"
same,binding signal,SPDEF,"1.05 fold enrichment (6-mer frequency, TF over GST control)"
same,binding signal,ETV3,"1.05 fold enrichment (6-mer frequency, TF over GST control)"
same,binding signal,ETV6,"1.03 fold enrichment (6-mer frequency, TF over GST control)"
